# Results published in the supplement of paper PMC6555819.
# Tested on: VDR:RXRa (NR concentration 270 nM, RXRa partner concentration 90 nM)
# Assay: PBM binding z-score (relative to random genomic background probes); higher = stronger binding; sequences stand for … in GC…GCGATTGACAGCGTAGAATGAAGG
# Protocol: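 Protein-binding microarray (Agilent 4x180K custom design, double-stranded 60-nt probes: 5' GC cap, 34-nt variable region, 24-nt constant primer region; full probe sequence given). Purified or IVT nuclear receptor:RXRα heterodimers (3:1 NR:RXRα, mostly 270:90 nM) or homodimers were incubated for 1 h in PBS with 2% milk and no ligand, then detected with Alexa488 antibodies. Fluorescence from o1-orientation probes (~5 replicates averaged) was converted to z-scores against 500 random hg19 background probes. Variable regions are seed direct-repeat (DR0–DR5) sites, all their single-nucleotide variants and half-site ablations.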
row,Sequence,PBM binding z-score
1,TCTATTAGGTGAAGGGCAACCGACGAGTCCGTTT,0.783
2,TAGCCAAGGTCATTGGGCCAGTATAGTACGCATC,4.87
3,TCGAGTAGGTTACGGGCATTCAGAATGGCGTCGA,-0.46
4,TCTAGGTGGTCACGGAGGTCACACACGACGGGTA,6.02
5,ACTAGCAGGCCAAGTATGGGTCACTCAAACAAAG,0.573
6,AGTCAAAGTCCACTAGGTAACGTAAGATTCAGCT,-0.0687
7,ATCTCTAGGTAAAATTCAGTGAAAGATCGATAGA,0.35
8,TCATATAGGTAGATGCTAGGTGAAAGTCCGATCT,0.638
9,CCTTACGGGTCAAGTTTATAGCACGGGTGGTACG,3.9
10,CCGACTGGGGCACAAGGTTACCATAAGCCAGCCC,0.209
11,GTACCAAGGTGAATAGGTCTTTGATGAGTAGGCG,0.495
12,TCTCGGAGGAGACGAAGGTCAGAGCTTTCCAGAG,0.483
13,GCGACTGGGGAATCAGCAGGTTACCATAACTTAA,-0.497
14,GCGACTGGGCCAAAGCAGGTTACCATAAGGTTGG,-0.513
15,CGTCAAAGTTCAACTAAGATAACGTAAAGCACGC,4.2
16,TCTATTAGTTGAAGGGCAACAGACGAGTCCGTTT,1.01
17,TCATATAGTTAAATGCTAGGTGAAAGTCCGATCT,0.952
18,CGGACTGGGGCAGAAAGGTTACCATACCATCCGG,1.33
19,CGAACTAGGTCAAGGACAGTCAATCTCCGCACGC,1.61
20,TCTGGTAGATCAGCAGGTTAAGAAAGCTGGCCAA,0.0223

row,Sequence,PBM binding z-score
1,CGTCCAAGGTCAGAGAGCTCAGTGAATGCCGAGT,2.76
2,TCATATCGGTAAATGCTAGGTGAAAGTCCGATCT,0.566
3,TATACAGGGTCAAAGGCCAGAGTACGAATGTCGA,4.8
4,TCTAGCACGCCAGAGGGTCACTCAAGAGGTACGG,1.37
5,GATACAGGGTCAGCTAGAGGCAAGAGTATGGAAA,2.63
6,TCTCGGACGACACGAAGGTCAGAGCTTTCCAGAG,1.2
7,CCTATTAGTTGACCATAAGGTCAACCGAAGCTCG,3.95
8,GGAACGAGGGCAAAGTTTATAGCATCTGTCGACG,1.92
9,ATCGAAAGGTCGAATGTGAGTATACCCACCCGAA,2.84
10,CGAACTAGGTCATAACAGGACAGTGAAGGATGAT,1.89
11,GCTCGGAGCACAAGGTCAGAGCTTTGTCCGTAGA,1.2
12,TAGCCTAGGTCATTGGGCCTGTATAGTACGCATC,2.38
13,CAAACTAAGTCACAGAGGTCAAAGTCCGTGCGTA,6.65
14,TCTTGTAGATCAGCAGGTTAAAAAAGCTGGCCAA,0.495
15,TCTTGTAGATCAAAGATTAAGAAAGCCGAAGCCT,0.389
16,CGTCAAAGTGCAACTAAGGTAACGTAAAGCACGC,0.866
17,CTGGAAAGGTCGTGCTCAGGTGAGTATACCAAAC,3.1
18,TCTTGTAGATCAAAGTTTAAGAAAGCCGAAGCCT,0.555
19,CCTTACGGGTCACGAGGCTATAGCACGACGAGCG,3.93
20,TCTCGGAGGACACGAAGATCAGAGCTTTCCAGAG,-0.165
